# Abeta yeast res – A-beta toxicity reversal in yeast. 410,000 compounds, 0.063% hits. yeast expressing A-beta42, growth rescue, OD600, 48 h; response scale: 0% DMSO, 100% iron-clioquinol control. AID 1347071. Potency, µM (highest dose often 46.1 µM), usual class: activators; also: nearly all actives have a fitted effect of over 55% in size
#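 Growth rescue measured by 600 nm absorbance after 48 h yeast culture at 30 C with compound. Values normalized between DMSO and an equimolar ferric chloride plus clioquinol control.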
# aSyn yeast inh – inhibitors of alpha-synuclein toxicity in yeast | Potency, µM (top dose mostly 46.1 µM), without a hit: at the top dose growth rescue (activation), actives largely listed as activators | Yeast expressing alpha-synuclein, growth rescue, BacTiter-Glo, 24 h | 370,000 compounds, 0.14% hits; also: % of control where 0% means no effect; nearly all actives have a fitted effect of over 65% in size
#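 Galactose-induced alpha-syn yeast (OD600=0.02, raffinose-pregrown) + pinned cpd, 24 hr, 30 deg C; growth by BacTiter-Glo luminescence. Growth restoration scores as activation.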
# TDP43 rescue – inhibitors of TDP-43 toxicity in yeast; TDP-43 expressing yeast growth rescue, BacTiter-Glo, 24 h; Potency, µM (highest dose often 46.1 µM), without a hit: top-dose growth rescue (activation), most hits filed as activators; 410,000 compounds, 1.8% hits; also: % of control where 0% means no effect; nearly all actives have a fitted effect of over 50% in size
#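 In this qHTS, compounds that restore growth of yeast expressing TDP-43 appear as activators. Cells (OD600=0.02, galactose medium, raffinose-pregrown) are incubated with compound 24 hr at 30 deg C and growth is quantified by BacTiter-Glo.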
# Mito fusion act – inhibitors of mitochondrial division or activators of mitochondrial fusion; S. cerevisiae fusion-defective mutant growth rescue, CellTiterGlo 48 h; Potency, µM (highest dose often 46.1 µM), for inactives: top-dose growth rescue (activation), most hits filed as activators; 320,000 compounds, 0.23% hits; AID 485298; also: % of control where 0% means no effect; nearly all actives have a fitted effect of over 45% in size
#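 Yeast fusion mutant, YPEG (non-fermentable carbon), compound, 48 h at 37C non-permissive; CellTiterGlo added, 10 min RT, luminescence read. Rescued growth = division inhibition.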
# FUS suppressor – suppressors of FUS proteinopathy in yeast; AID 1347120; 390,000 compounds, 0.24% hits; S. cerevisiae FUS-expressing, growth rescue, OD600, 24 h; Potency, µM (doses to about 76.6 µM), hits mostly activators;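 also: plate controls were DMSO vehicle for no effect and reference control for full effect; nearly all actives have a fitted effect of over 55% in size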
#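 Yeast expressing FUS under galactose induction, OD 0.005 in 2% galactose medium; compounds in a dilution series, 24 h at 30C. Growth rescue by absorbance at 600 nm; CP55940 positive control, DMSO negative.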
# * = called active by the depositor; i = inactive; ? = inconclusive; . = no result shown. Compounds with a hit are over-represented: about 2.2% of the library has one in this group of screens. Calls follow the shape of the dose curve; as a rule, active = well fitted curve in the direction sought with a large enough effect; inconclusive = small, poorly fitted or top-dose-only effect, or another doubt; inactive = no such curve, though single readings can be large; an effect the other way counts as inactive or inconclusive. Potency is read from the fitted curve at half-maximal effect.
SMILES,Abeta yeast res,aSyn yeast inh,TDP43 rescue,Mito fusion act,FUS suppressor
CCOC(=O)/C=C1\SCC(=O)N1CCOc1cccc(Br)c1,i,0.2%,15.8µM*,24.6%,i
Cc1cc(SCC(=O)O)nc2ccccc12,i,5.1%,26.2%,-0.1%,i
Cc1ccc(S(=O)(=O)N2CCN(C(=O)c3ccc(COc4ccccc4)o3)CC2)cc1,i,-3.1%,19.8%,19.1%,i
COc1ccc(C2CC(=O)c3cc(-c4nc(-c5cccc([N+](=O)[O-])c5)cs4)c(=O)n(-c4ccccc4C)c3C2)cc1 (configuration not stated),i,.,1.7%,.,i
COc1cc(C(O)c2nc(-c3cccc(F)c3)cs2)ccc1F (configuration not stated),i,?,15.8µM*,.,i
C=C1C=C(C(F)F)n2ncc(C(=O)Nc3cccc(CC)c3)c2N1,.,-3.5%,.,.,.
Cc1ccc(C(=O)NC2CCCc3ccccc32)cc1[N+](=O)[O-] (configuration not stated),i,7.4%,10µM*,15.5%,i
COc1ccccc1OCCN1CSC(=S)N(C)C1,i,-66.9%,20µM*,?,i
OC(Cn1ccnc1)c1ccc(Cl)cc1Cl (configuration not stated),i,2.2%,2.6%,-3.3%,i
O=C(NCc1cccc(Cl)c1)c1cccc2c(-c3cccnc3)coc12,i,16.6%,17.8µM*,.,?
CCN(CC)C(=O)Cn1c(=O)n(CCCCCC(=O)NCc2ccc(C)cc2)c(=O)c2sccc21,i,.,22.3%,.,i
CCc1nc2c(OCCOc3ccc(F)cc3)cccn2c1N(C)C(=O)c1ccc(C)cc1,i,12.5%,-10.1%,.,i
CC1(C)CC(=O)C(CC(=O)NC2CCCc3ccccc32)C(=O)C1 (configuration not stated),i,-0.3%,25.1µM*,-2.6%,i
O=C1/C(=C/c2ccsc2)CC/C1=C\c1cccs1,.,-13.3%,.,11.6µM*,.
Cc1cc(C)nc(SCc2nnc(SCc3ccccc3Cl)o2)n1,i,17.8%,15.8µM*,18.3%,i
Cc1ccc(Sc2nnc(-c3ccccc3)cc2C#N)cc1,i,3.8%,21.1%,-1.0%,i
COc1cc(OC)c(OC)cc1/C=C/c1nc2cc3ccccc3cc2c(=O)n1-c1ccc(F)cc1F,i,.,29.1%,.,i
O=C(O)C1CCCC1,.,-13.0%,.,.,.
CC1(C)Cc2c(c(N3CCOCC3)nc3snc(Br)c23)CO1,i,3.7%,15.8µM*,-6.6%,i
Cc1c(-c2ccccc2)sc2nc[nH]c(=S)c12,?,-4.1%,15.8µM*,4.0%,i
CCc1ccc(C(=O)COc2ccc(NC(C)=O)cc2)cc1,i,5.3%,?,0.9%,i
O=C(CCCc1ccccc1)Nc1ccccc1[N+](=O)[O-],i,23.2%,11.2µM*,3.4%,i
O=C(CSc1nccc(-c2cccs2)n1)Nc1cccc(Cl)c1,i,2.8%,14.1µM*,29.5%,i
COc1ccc(NC(=O)CCCC(=O)c2ccccc2)cc1OC,i,-1.9%,-2.5%,17.2%,i
Cc1ccc(OCCn2cc(C(=O)c3ccco3)c3ccccc32)cc1C,i,.,11.6%,.,i
SMILES,Abeta yeast res,aSyn yeast inh,TDP43 rescue,Mito fusion act,FUS suppressor
COC(=O)c1ccc(OCC2c3cc(OC)c(OC)cc3CCN2C(=O)c2ccc(F)cc2)cc1 (configuration not stated),i,8.6%,35.5µM*,.,?
O=C1c2ccccc2CCC12N=NCC2c1ccc(Br)cc1 (configuration not stated),i,.,12.6µM*,24.0%,i
CCc1c(C)sc2nc(C(C)C)nc(SCC(=O)N3CCc4ccccc4C3)c12,i,19.5%,-14.5%,?,i
NC(=O)c1ccsc1NC(=O)CSc1n[nH]c(N)n1,i,-7.5%,0.0%,.,i
O=C(c1ccccc1F)N1CCN(c2cnn(-c3cccc(Cl)c3)c(=O)c2Cl)CC1,i,-3.0%,20µM*,3.1%,i
C=CCn1c(NC(=O)c2ccccc2)nc2ccccc21,i,1.9%,17.8µM*,-2.1%,i
Cc1ccc(OCC(=O)Nc2ccc(Cl)cc2)c([N+](=O)[O-])n1,i,2.1%,12.6µM*,14.3%,i
CC(=O)Nc1ccc(/C=C2\CCc3ccccc3C2=O)cc1,i,0.0%,35.5µM*,29.7%,i
Fc1ccc(Nc2nc3ccccc3n3cnnc23)c(F)c1,i,.,8.91µM*,.,i
CN(C(=O)c1ccc(-c2nn(C)c(=O)c3ccccc23)cc1)c1ccccc1,i,.,14.1µM*,-1.0%,i
O=C([C@@H]1C[C@H]1c1ccccc1)N1CC[C@H]2[C@H](CCCN2Cc2ccccc2)C1,.,.,.,.,i
CCNc1nc(C#N)nc(N2CCOCC2)n1,.,-2.2%,.,.,.
Cc1onc(C(=O)Nc2cccc(C(F)(F)F)c2)c1[N+](=O)[O-],i,-12.8%,12.6µM*,1.1%,i
O=C(Nc1nccs1)C1(c2ccc(Cl)cc2)CC1,i,-0.7%,18.6%,2.1%,i
O=C(/C=C/c1ccco1)OCn1nnc2ccccc2c1=O,i,1.2%,?,-1.7%,i
c1cnc(N2CCN(c3nc4ccccc4n4cnnc34)CC2)nc1,i,0.2%,-9.9%,1.4%,i
CN1/C(=C\C(=O)Nc2ccc(F)cc2)C(C)(C)c2ccccc21,i,-3.3%,-11.5%,10µM*,.
Cc1nc2c(OCc3cc(Cl)cc(Cl)c3)cccn2c1N(C)C(=O)CCC1CCCC1,i,-44.2%,35.5µM*,.,?
Cc1ccc(C)c(CS(=O)(=O)c2cn(CC(=O)N(C(C)C)C(C)C)c3ccccc23)c1,i,.,?,.,i
Cc1cc(C)cc(C(=O)OCCCN(C)C2CN(Cc3cn(Cc4ccc([N+](=O)[O-])cc4)nn3)S(=O)(=O)C2)c1 (configuration not stated),.,.,.,.,i
COc1ccc(CCNC(=O)CCn2c(=O)c3ccccc3n(CC(=O)Nc3ccccc3F)c2=O)cc1OC,i,.,15.0%,.,i
Nc1nc(F)nc2c1ncn2[C@@H]1O[C@H](COP(=O)(O)O)[C@@H](O)[C@@H]1O,.,.,.,.,i
CC(OC(=O)c1ccc(NS(=O)(=O)c2cccs2)cc1)C(=O)N(C)C1CCCCC1 (configuration not stated),i,-3.0%,-5.8%,0.2%,31.6µM*
Cc1c2n(c3ccccc13)CC/C2=N\O,i,3.8%,11.2µM*,-2.2%,i

# High-throughput results from PubChem BioAssay.
